This is an account of results in PubChem BioAssay (EPA / NIEHS).

Test [1] addresses rabbit Imidazoline 2 Central (I2C), CKB (gene 100009085) (UniProt P00567). Description: NVS_ENZ_rabI2C: NovaScreen (NVS) Enzymatic Assay for rabbit Imidazoline 2 Central (I2C) (AID 2283228). The method, boiled down: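 Rabbit brain membranes, cell-free; readout by filter-based scintillation counting 1.5 hours after dosing, loss of signal vs DMSO. Initial duplicate test at 25 uM, then concentration-response with 50 uM top concentration.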

The target in test [2] is human Sirtuin 3 (SIRT3), SIRT3 (gene 23410) (UniProt Q9NTG7). Description: NVS_ENZ_hSIRT3: NovaScreen (NVS) Enzymatic Assay for human Sirtuin 3 (SIRT3) (AID 2283222). The method, boiled down:
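Cell-free enzyme assay with recombinant protein and fluorescent substrate, product separated by electrophoretic mobility shift; read 1 hour after dosing. Screened in duplicate at 25 uM, then singleton concentration-response up to 50 uM; loss of signal versus DMSO.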

Test [3] deals with Tyrosine-protein phosphatase non-receptor type 14 (Homo sapiens) (UniProt Q15678). Description: NVS_ENZ_hPTPN14: NovaScreen (NVS) Enzymatic Assay for human Protein Tyrosine Phosphatase Non-receptor Type 14 (PTPN14) (AID 2283206). The method, boiled down: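 Cell-free recombinant human PTPN14 with fluorescent substrate, read 0.5 h after dosing by fluorescence and electrophoretic mobility shift separating substrate from product. Primary screen at 25 uM in duplicate; hits run to 50 uM maximum; loss of signal versus DMSO.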

Test [4] addresses human Rho Associated Coiled-coil Containing Protein Kinase 1 (ROCK1), ROCK1 (gene 6093) (UniProt Q13464). Nature of the test: NVS_ENZ_hROCK1: NovaScreen (NVS) Enzymatic Assay for human Rho Associated Coiled-coil Containing Protein Kinase 1 (ROCK1) (AID 2283214). The procedure, abridged:
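Cell-free recombinant human ROCK1 activity assay; fluorescent substrate and product separated by electrophoretic mobility shift, read 1 h after dosing. Screened in duplicate at 25 uM; loss of signal versus DMSO baseline scored as inhibition.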

Test [5] has as its target human Sirtuin 2 (SIRT2), SIRT2 (gene 22933) (UniProt Q8IXJ6). Description: NVS_ENZ_hSIRT2: NovaScreen (NVS) Enzymatic Assay for human Sirtuin 2 (SIRT2) (AID 2283217). The procedure, abridged:
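Cell-free recombinant human SIRT2, fluorescent substrate with product separated by electrophoretic mobility shift, 1 hr. Screened in duplicate at 25 uM; hits rerun singly in concentration-response up to 50 uM, relative to DMSO.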

Test [6] addresses Tyrosine-protein phosphatase non-receptor type 13 (Homo sapiens) (UniProt Q12923). Nature of the test: NVS_ENZ_hPTPN13: NovaScreen (NVS) Enzymatic Assay for human Protein Tyrosine Phosphatase Non-receptor Type 13 (PTPN13) (AID 2283205). The procedure, abridged: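 Cell-free assay of recombinant human PTPN13 with a fluorescent substrate, product separated by electrophoretic mobility shift and read 0.5 h after dosing. Primary screen at 25 uM in duplicate, then concentration-response up to 50 uM. Loss of signal fitted against DMSO.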

For test [7], the target named is human Sirtuin 1 (SIRT1), SIRT1 (gene 23411) (UniProt Q96EB6). Nature of the test: NVS_ENZ_hSIRT1: NovaScreen (NVS) Enzymatic Assay for human Sirtuin 1 (SIRT1) (AID 2283219). The method, boiled down: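 Cell-free recombinant SIRT1 with a fluorescent substrate; substrate and product separated by electrophoretic mobility shift and read by fluorescence intensity, 1 h after dosing. Primary screen at 25 uM in duplicate; hits re-run in concentration-response up to 50 uM, relative to DMSO.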

Test [8] concerns the target human Tropomyosin Receptor Kinase A (TRKA), NTRK1 (gene 4914) (UniProt P04629). Nature of the test: NVS_ENZ_hTrkA: NovaScreen (NVS) Enzymatic Assay for human Tropomyosin Receptor Kinase A (TRKA) (AID 2283224). The procedure, abridged: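 Recombinant human TrkA activity read after 1 h by fluorescence with electrophoretic mobility shift separating substrate and product. Primary screen in duplicate at 25 uM; actives were rerun in concentration-response up to 50 uM. Loss of signal versus DMSO.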

The target of test [9] is human Phosphoinositide 3-kinase alpha (PI3Ka), PIK3CA (gene 5290) (UniProt P42336). Nature of the test: NVS_ENZ_hPI3Ka: NovaScreen (NVS) Enzymatic Assay for human Phosphoinositide 3-kinase alpha (PI3Ka) (AID 2283196). The procedure, abridged: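 Fluorescence/mobility-shift readout of substrate conversion by recombinant enzyme, 1 h post-dosing. Primary screen in duplicate at 25 uM; actives (e.g. ≥30% inhibition) retested in singleton concentration-response, top concentration 50 uM.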

Test [10] addresses human Protein Tyrosine Phosphatase Receptor Type B (PTPRB), PTPRB (gene 5787) (UniProt P23467). Nature of the test: NVS_ENZ_hPTPRB: NovaScreen (NVS) Enzymatic Assay for human Protein Tyrosine Phosphatase Receptor Type B (PTPRB) (AID 2283211). The method, boiled down: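 Recombinant human PTPRB with a fluorescent substrate, product separated by electrophoretic mobility shift; read 1 h after dosing. Primary screen in duplicate at 25 uM; actives then retested in concentration series; loss of signal versus DMSO.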

Test [11] concerns the target human Protein Tyrosine Phosphatase Receptor Type F (PTPRF), PTPRF (gene 5792) (UniProt P10586). Description: NVS_ENZ_hPTPRF: NovaScreen (NVS) Enzymatic Assay for human Protein Tyrosine Phosphatase Receptor Type F (PTPRF) (AID 2283213). The procedure, abridged:
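Cell-free fluorescence enzyme assay with recombinant protein and substrate; product separated by electrophoretic mobility shift. Read 1 h after dosing, single 25 uM duplicate screen, then concentration-response up to 50 uM; loss of signal vs DMSO.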

Test [12] concerns the target human Protein Tyrosine Phosphatase Non-receptor Type 1 (PTPN1), PTPN1 (gene 5770) (UniProt P18031). Description: NVS_ENZ_hPTPN1: NovaScreen (NVS) Enzymatic Assay for human Protein Tyrosine Phosphatase Non-receptor Type 1 (PTPN1) (AID 2283201). The method, boiled down:
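Cell-free fluorogenic-substrate activity assay on recombinant enzyme, read 1.33 h after dosing by fluorescence and electrophoretic mobility shift; loss of signal vs DMSO baseline. Primary screen in duplicate at 25 uM, hits then run in concentration-response up to 50 uM.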

Test [13] addresses human Protein Tyrosine Phosphatase Non-receptor Type 6 (PTPN6), PTPN6 (gene 5777) (UniProt P29350). Nature of the test: NVS_ENZ_hPTPN6: NovaScreen (NVS) Enzymatic Assay for human Protein Tyrosine Phosphatase Non-receptor Type 6 (PTPN6) (AID 2283210). The method, boiled down:
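Cell-free assay with recombinant PTPN6 expressed in SF9 cells, fluorescent substrate, product separated from substrate by electrophoretic mobility shift; read 1.33 hours after dosing. Primary screen in duplicate at 25 uM, actives retested in concentration series; DMSO baseline.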

The target of test [14] is Serine/threonine-protein phosphatase PP1-alpha catalytic subunit (Homo sapiens) (UniProt P62136). Nature of the test: NVS_ENZ_hPPP1CA: NovaScreen (NVS) Enzymatic Assay for human Protein Phosphatase 1 Aatalytic subunit Alpha (PPP1CA) (AID 2283200). The method, boiled down: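 Recombinant enzyme activity read by fluorescence with electrophoretic mobility shift separating substrate from product, 1.33 h after dosing; loss of signal vs DMSO baseline. Primary screen in duplicate at 25 uM; actives retested in concentration-response up to 50 uM.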

The target of test [15] is Tyrosine-protein phosphatase non-receptor type 11 (Homo sapiens) (UniProt Q06124). Description: NVS_ENZ_hPTPN11: NovaScreen (NVS) Enzymatic Assay for human Protein Tyrosine Phosphatase Non-receptor Type 11 (PTPN11) (AID 2283202). The method, boiled down:
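Recombinant human PTPN11 activity on a fluorescent substrate, with substrate/product separated by electrophoretic mobility shift; read 0.5 h after dosing, loss of signal vs DMSO. Duplicate 25 uM screen, then concentration-response up to 50 uM.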

In test [16] the target is Tyrosine-protein phosphatase non-receptor type 12 (Homo sapiens) (UniProt Q05209). Nature of the test: NVS_ENZ_hPTPN12: NovaScreen (NVS) Enzymatic Assay for human Protein Tyrosine Phosphatase Non-receptor Type 12 (PTPN12) (AID 2283204). The procedure, abridged: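 Single-concentration duplicates (25 uM) preceded singleton concentration-response up to 50 uM for chemicals passing threshold. Cell-free recombinant PTPN12 activity was read 1.33 h after dosing via fluorescence after mobility-shift separation; loss of signal versus DMSO.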

Where “and” joins values, the source holds several entries; their conditions need not be identical. Equal entries are not always repeated. Inconclusive results are not listed. Calls of active or inactive are those of the source. How the source made its calls: active means hit-call score of the fitted dose curve at least 0.9, where 1 is the maximum; inconclusive means response in the unintended direction; inactive means score below 0.9.

The AC50 is the concentration at which the activity in the assay is half-maximal.

Chain of human Protein Tyrosine Phosphatase Receptor Type B (PTPRB), PTPRB (gene 5787) (P23467 whole entry, looked up): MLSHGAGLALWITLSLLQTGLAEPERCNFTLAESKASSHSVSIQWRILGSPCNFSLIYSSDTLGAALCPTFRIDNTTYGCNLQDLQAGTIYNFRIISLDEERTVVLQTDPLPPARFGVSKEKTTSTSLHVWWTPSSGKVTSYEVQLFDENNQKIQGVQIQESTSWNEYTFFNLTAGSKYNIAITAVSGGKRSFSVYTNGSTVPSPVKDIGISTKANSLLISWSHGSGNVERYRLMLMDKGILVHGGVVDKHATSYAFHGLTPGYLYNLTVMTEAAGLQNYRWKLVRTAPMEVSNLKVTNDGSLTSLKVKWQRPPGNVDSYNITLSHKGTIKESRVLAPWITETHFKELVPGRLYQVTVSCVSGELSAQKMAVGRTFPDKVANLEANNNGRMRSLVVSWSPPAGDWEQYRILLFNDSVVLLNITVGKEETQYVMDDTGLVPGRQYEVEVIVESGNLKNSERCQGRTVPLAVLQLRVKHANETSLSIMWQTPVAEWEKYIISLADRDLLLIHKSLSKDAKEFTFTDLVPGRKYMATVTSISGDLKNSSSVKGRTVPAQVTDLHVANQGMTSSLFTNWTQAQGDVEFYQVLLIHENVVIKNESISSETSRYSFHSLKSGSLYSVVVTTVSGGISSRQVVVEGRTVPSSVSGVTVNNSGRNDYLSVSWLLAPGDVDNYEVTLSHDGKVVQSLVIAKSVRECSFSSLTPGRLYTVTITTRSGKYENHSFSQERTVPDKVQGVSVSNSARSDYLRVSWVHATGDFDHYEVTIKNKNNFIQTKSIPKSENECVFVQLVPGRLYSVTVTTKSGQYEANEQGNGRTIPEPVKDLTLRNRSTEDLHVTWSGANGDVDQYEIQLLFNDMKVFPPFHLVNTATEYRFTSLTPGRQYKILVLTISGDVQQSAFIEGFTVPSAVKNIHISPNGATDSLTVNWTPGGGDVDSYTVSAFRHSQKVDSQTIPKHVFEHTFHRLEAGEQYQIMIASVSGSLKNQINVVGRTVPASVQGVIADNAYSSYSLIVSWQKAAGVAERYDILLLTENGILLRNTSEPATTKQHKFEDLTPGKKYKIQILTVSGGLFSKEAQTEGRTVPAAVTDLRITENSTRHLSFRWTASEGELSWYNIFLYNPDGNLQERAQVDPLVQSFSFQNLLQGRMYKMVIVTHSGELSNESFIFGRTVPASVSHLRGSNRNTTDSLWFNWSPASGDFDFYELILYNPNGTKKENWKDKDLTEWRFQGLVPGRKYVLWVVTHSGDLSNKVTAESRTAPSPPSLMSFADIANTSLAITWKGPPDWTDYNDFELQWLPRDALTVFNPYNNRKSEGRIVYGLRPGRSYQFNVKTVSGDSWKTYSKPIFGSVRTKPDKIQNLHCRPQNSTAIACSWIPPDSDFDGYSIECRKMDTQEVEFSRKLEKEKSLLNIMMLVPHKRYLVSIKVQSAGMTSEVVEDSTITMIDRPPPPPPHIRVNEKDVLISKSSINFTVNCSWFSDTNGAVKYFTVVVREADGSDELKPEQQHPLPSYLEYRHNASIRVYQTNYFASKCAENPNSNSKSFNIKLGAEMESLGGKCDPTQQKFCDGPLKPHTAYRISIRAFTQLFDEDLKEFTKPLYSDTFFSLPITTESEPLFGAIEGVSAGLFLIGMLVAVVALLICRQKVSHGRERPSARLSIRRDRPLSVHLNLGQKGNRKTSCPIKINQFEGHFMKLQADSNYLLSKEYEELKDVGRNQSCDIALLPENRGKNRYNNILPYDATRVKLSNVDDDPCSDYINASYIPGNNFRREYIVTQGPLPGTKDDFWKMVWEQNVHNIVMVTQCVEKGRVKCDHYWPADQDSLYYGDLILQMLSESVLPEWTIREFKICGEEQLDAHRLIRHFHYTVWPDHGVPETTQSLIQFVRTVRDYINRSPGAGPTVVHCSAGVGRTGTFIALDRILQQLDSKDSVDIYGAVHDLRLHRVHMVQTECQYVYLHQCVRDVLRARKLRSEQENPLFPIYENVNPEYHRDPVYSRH
Chain of human Phosphoinositide 3-kinase alpha (PI3Ka), PIK3CA (gene 5290) (P42336 whole entry, looked up): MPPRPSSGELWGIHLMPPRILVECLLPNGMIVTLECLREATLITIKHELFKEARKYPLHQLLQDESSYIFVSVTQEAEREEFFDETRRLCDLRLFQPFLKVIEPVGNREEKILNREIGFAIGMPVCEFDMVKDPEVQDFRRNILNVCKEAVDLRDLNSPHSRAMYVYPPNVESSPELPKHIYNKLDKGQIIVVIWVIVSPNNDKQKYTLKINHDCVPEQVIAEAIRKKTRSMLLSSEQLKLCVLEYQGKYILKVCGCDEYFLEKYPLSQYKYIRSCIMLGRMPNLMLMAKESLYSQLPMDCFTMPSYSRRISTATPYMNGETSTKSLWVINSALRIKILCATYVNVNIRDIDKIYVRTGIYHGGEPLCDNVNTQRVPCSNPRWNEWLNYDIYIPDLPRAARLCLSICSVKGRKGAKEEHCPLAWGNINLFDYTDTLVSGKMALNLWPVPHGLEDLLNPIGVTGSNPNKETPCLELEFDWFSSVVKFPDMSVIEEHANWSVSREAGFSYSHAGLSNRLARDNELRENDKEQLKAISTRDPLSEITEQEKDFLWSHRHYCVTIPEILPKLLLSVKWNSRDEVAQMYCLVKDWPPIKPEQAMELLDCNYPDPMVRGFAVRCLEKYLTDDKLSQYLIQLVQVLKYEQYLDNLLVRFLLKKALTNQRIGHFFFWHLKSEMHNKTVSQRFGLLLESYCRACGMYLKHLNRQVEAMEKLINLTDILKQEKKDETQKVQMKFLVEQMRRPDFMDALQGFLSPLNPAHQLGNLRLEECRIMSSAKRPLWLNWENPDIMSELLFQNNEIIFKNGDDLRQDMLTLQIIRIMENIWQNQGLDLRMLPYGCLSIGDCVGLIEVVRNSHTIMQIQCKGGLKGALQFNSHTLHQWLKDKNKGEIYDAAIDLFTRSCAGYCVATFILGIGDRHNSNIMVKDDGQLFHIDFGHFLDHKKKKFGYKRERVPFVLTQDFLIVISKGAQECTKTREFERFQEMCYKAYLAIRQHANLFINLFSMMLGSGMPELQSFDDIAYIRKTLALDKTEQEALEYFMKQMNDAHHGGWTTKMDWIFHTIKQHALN
Chain of rabbit Imidazoline 2 Central (I2C), CKB (gene 100009085) (P00567 whole entry, looked up): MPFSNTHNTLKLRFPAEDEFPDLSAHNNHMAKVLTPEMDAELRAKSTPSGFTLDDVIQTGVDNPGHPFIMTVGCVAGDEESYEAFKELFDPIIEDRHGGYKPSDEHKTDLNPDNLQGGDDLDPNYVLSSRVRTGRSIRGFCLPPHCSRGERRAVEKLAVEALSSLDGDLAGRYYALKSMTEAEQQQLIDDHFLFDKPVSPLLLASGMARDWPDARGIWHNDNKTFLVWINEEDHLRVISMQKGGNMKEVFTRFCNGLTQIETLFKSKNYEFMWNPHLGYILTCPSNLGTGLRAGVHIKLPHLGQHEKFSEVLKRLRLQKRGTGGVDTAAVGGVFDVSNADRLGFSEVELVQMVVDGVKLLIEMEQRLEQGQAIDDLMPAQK
Chain of human Sirtuin 2 (SIRT2), SIRT2 (gene 22933) (Q8IXJ6 whole entry, looked up): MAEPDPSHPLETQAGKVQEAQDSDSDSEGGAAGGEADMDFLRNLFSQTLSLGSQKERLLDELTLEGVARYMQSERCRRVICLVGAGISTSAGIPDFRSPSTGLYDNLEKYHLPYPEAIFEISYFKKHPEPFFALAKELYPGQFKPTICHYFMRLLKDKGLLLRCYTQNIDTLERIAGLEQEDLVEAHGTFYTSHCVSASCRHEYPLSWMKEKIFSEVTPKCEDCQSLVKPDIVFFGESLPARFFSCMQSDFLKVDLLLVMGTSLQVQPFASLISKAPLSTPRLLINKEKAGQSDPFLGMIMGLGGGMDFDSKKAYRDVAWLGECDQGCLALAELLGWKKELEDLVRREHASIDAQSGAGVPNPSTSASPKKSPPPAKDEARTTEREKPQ
Chain of human Sirtuin 1 (SIRT1), SIRT1 (gene 23411) (Q96EB6 whole entry, looked up): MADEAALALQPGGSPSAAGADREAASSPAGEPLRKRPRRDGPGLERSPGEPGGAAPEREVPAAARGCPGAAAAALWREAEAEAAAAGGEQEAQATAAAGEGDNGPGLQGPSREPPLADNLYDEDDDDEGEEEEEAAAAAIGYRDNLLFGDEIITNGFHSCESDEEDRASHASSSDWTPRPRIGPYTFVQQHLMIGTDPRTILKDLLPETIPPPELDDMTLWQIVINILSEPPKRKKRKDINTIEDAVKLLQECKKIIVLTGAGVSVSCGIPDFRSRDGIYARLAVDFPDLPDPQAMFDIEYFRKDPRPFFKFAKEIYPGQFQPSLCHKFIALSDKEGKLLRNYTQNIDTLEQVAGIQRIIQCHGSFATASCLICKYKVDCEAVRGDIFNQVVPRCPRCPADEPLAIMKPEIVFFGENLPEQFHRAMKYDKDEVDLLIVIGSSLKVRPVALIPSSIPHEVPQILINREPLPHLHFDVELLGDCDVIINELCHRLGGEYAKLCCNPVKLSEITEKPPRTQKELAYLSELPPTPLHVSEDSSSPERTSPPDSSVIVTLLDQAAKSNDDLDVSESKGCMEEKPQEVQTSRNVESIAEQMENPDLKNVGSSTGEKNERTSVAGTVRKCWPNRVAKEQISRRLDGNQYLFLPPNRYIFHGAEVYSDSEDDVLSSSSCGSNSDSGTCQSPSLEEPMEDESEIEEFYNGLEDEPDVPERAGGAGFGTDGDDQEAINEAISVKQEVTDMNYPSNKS
Chain of human Sirtuin 3 (SIRT3), SIRT3 (gene 23410) (Q9NTG7 whole entry, looked up): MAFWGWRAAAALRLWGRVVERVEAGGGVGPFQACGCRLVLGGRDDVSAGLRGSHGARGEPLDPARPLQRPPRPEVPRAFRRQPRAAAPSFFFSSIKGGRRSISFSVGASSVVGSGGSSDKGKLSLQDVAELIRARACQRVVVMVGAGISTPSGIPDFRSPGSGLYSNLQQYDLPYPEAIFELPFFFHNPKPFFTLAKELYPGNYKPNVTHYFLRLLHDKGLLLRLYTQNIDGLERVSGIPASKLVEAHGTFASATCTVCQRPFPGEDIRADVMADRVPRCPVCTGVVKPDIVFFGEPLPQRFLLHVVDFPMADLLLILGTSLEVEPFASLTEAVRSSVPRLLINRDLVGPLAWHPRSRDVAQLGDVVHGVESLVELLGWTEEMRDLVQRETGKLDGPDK

For the molecule `CN(C)c1ccc(C(=C2C=CC(=[N+](C)C)C=C2)c2ccc(N(C)C)cc2)cc1`, in [1], the molecule was called inactive.

Turning to `O=C(Nc1ccc(Cl)cc1)Nc1ccc(Cl)c(Cl)c1`, in test [2], the molecule was classed as inactive.

With `COc1cc(C(=O)NC2CCN(C)CC2)ccc1Nc1ncc2c(n1)N(C1CCCC1)CC(F)(F)C(=O)N2C`, the molecule was classed as inactive in test [3], in test [4] and in [5].

As for `NC(=O)c1nc(-c2cccc(-c3cc(F)ccc3OCC(F)(F)C(F)(F)F)c2)n[nH]1`, the molecule was classed as inactive in test [5] and in test [2].

In the case of `CCCCOC(=O)CC(CC(=O)OCCCC)(OC(C)=O)C(=O)OCCCC`, the call in test [6] was inactive.

For `COc1ccc2cc(S(=O)(=O)N[C@H](CC(=O)N[C@H](Cc3ccc(CN4[C@H](C)CCC[C@@H]4C)cc3)C(=O)N(C)C(C)C)c3ccc4c(c3)OCO4)ccc2c1`, the molecule was classed as inactive in test [7].

Take `O=C(O)Cc1cc(I)c(Oc2ccc(O)c(I)c2)c(I)c1`: in [8], the AC50 was 2.58 µM (active).

In the case of `COc1cccc([C@H](O)C2CCN(CCc3ccc(F)cc3)CC2)c1OC`, the AC50 in test [1] is 12.7 µM (active).

On to `CCCCCCCCOC(=O)c1cc(O)c(O)c(O)c1`, for which the outcome in test [9] was inactive.

For `Clc1cc(Cl)c2c(c1)N=C1CCCCCN1C2`, the molecule was classed as inactive in [10] and in test [11]. Further, in test [1], the AC50 was 6.89 µM (active).

Regarding `c1ccc(C[n+]2cccc3ccccc32)cc1`, the molecule was classed as inactive in test [12] and in test [13]. Further, in test [1], the AC50 is 11.9 µM (active).

Take `O=C1O[C@H]([C@@H](O)CO)C(O)=C1O`: the molecule was classed as inactive in [9] and in [2].

As for `CCN(Cc1cccc(S(=O)(=O)O)c1)c1ccc(C(=C2C=CC(=[N+](CC)Cc3cccc(S(=O)(=O)O)c3)C=C2)c2ccccc2S(=O)(=O)[O-])cc1`, the half-maximal activity concentration (AC50) in test [14] was 5.82 µM (active); in test [3], 11.9 µM (active).

As to `O=c1c(-c2ccc(O)cc2)coc2cc(O)cc(O)c12`, the molecule was classed as inactive in test [7].

Turning to `NCc1cccc(C2CCN(C(=O)c3ccc(C#Cc4ccccc4F)o3)CC2)c1`, the AC50 in test [1] was 7.1 µM (active).

As for `CC(=O)N1CCN(c2ccc(OC[C@H]3CO[C@](Cn4ccnc4)(c4ccc(Cl)cc4Cl)O3)cc2)CC1`, the AC50 in [5] is 6.46 µM (active). Moreover, the outcome in test [7] was inactive.

With `Cc1c2ccccc2c(C)c2c1ccc1ccccc12`, in test [14], the molecule was called inactive.

On to `CC(C)(c1cc(Br)c(O)c(Br)c1)c1cc(Br)c(O)c(Br)c1`, for which the outcome in [4] was inactive.

In the case of `CCCCCCCCCCCC[N+](C)(C)C`, the AC50 in [1] is 2.13 µM (active).

With `CC(C)(C)c1csc(-c2cc3cc(OCc4ccccc4CC(=O)O)ccc3o2)n1`, the call in test [12], in test [15] and in test [5] was inactive.

In the case of `CC/C(=C(/CC)c1ccc(O)cc1)c1ccc(O)cc1`, the AC50 in test [9] is 40 µM (active) and 17.3 µM (active) and 27.8 µM (active). For the same molecule, the molecule was classed as inactive in test [15], in [16], in test [3] and in test [10].
